Some test systems named below: T-47D breast; BT-549 breast; MDA-MB-435 melanoma; SW-620 colon; MCF7 breast; HCT-116 colon; HCC-2998 colon; KM12 colon; MDA-MB-468 breast.
Common to all, as to experiment: NCI-60 one-dose screen, 48 h (100 = growth as untreated, 0 = no growth, -100 = all killed)
Common to all, as to conditions: 10 µM unless noted

Molecules are shown by their SMILES. This is part of a sample that, as a whole, favours compounds with a hit. Of some 83,000 tested, about 20% had one in any assay.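 Single-concentration screen, 48 h exposure, 96-well plates. Endpoint: percent growth. Below 10 = active.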 Values without a mark were called inactive. Active and inactive are the calls of the source.

As for `CC(Nc1ncnc2ccc(-c3ccc4oc(N)nc4c3)cc12)c1ccccc1` (stereo unspecified), the growth in the assay with T-47D breast is -74.3% (active); in the assay with BT-549 breast it was -21.6% (active); with MDA-MB-435 melanoma it was 13%; in the assay with SW-620 colon it was -66.6% (active); in the assay with MCF7 breast, -73.1% (active); in the assay on HCT-116 colon it was -64.7% (active). For the same compound, the growth in the assay with HCC-2998 colon is 41.5%; with KM12 colon, 23.6%; in the assay on MDA-MB-468 breast, -78.4% (active).
`N/C(=N\c1nc2ccccc2s1)NC(=O)Nc1ccccc1[N+](=O)[O-]`: the growth in the assay on T-47D breast is 34.1%; in the assay on BT-549 breast it was 10.5%; in the assay with MDA-MB-435 melanoma, -45.1% (active); with SW-620 colon, 31%; in the assay with MCF7 breast, 12.8%; with HCT-116 colon it was 0.0336% (active). The growth in the assay on HCC-2998 colon was 8.25% (active); with KM12 colon, 1.31% (active); in the assay on MDA-MB-468 breast it was -0.807% (active).
For the compound `O=C(NN1C(=O)/C(=C/C=C/c2ccc([N+](=O)[O-])o2)SC1=S)c1ccc(O)cc1`, the growth was -53.4% (active) in the assay on T-47D breast; -94% (active) in the assay with BT-549 breast; -91% (active) with MDA-MB-435 melanoma; -69.1% (active) with SW-620 colon; -54.4% (active) in the assay with MCF7 breast; -85.1% (active) with HCT-116 colon. Moreover, the results for the growth in the assay on HCC-2998 colon, in the assay with KM12 colon and with MDA-MB-468 breast were -92.6% (active), -95.2% (active) and -77.3% (active), respectively.
`O=C1c2cccc3c(N4CCN(Cc5ccccc5)CC4)ccc(c23)C(=O)N1c1cccc(-c2nn(-c3ccccc3)cc2-c2nc3ccccc3s2)c1`: the growth in the assay on T-47D breast was 97.6%; in the assay on BT-549 breast, 114%; in the assay with MDA-MB-435 melanoma it was 108%; in the assay with SW-620 colon, 101%; in the assay with MCF7 breast, 88.6%; in the assay with HCT-116 colon, 100%. Also, the growth was 127% in the assay with HCC-2998 colon, 108% in the assay with KM12 colon and 95.7% in the assay with MDA-MB-468 breast.
Take `N#Cc1c(-c2ccc(F)cc2)nc(SCc2ccc(F)cc2)nc1N1CCNCC1`: the growth was -66.9% (active) in the assay with T-47D breast; 82.7% with BT-549 breast; -84.7% (active) with MDA-MB-435 melanoma; -83.7% (active) in the assay with SW-620 colon; -90.5% (active) with MCF7 breast; -99.3% (active) with HCT-116 colon. In addition, the growth was -91% (active) in the assay on HCC-2998 colon, -81.2% (active) with KM12 colon and -72% (active) with MDA-MB-468 breast.
`CCC(=O)c1cc(C(=O)OC)c2ccc3c4ccccc4ccc3n12`: the growth with T-47D breast was 75.8%; in the assay on BT-549 breast, 112%; in the assay on MDA-MB-435 melanoma, 93.6%; in the assay with SW-620 colon it was 84.4%; in the assay on MCF7 breast, 80.5%; in the assay with HCT-116 colon it was 35%. Besides, the growth in the assay with HCC-2998 colon is 99.8%; with KM12 colon it was 84.7%; in the assay on MDA-MB-468 breast, 83.6%.
Regarding `Cc1cc(=O)oc2cc(OCC(O)CNN3C(=O)c4cccc5c(N6CCN(C)CC6)ccc(c45)C3=O)ccc12` (stereo unspecified), the growth with T-47D breast is 109%; in the assay with BT-549 breast it was 113%; with MDA-MB-435 melanoma, 56.9%; in the assay with SW-620 colon, 84.3%; with MCF7 breast it was 88.6%; in the assay on HCT-116 colon it was 93.5%. In addition, the growth is 101% in the assay on HCC-2998 colon, 90.8% in the assay on KM12 colon and 108% with MDA-MB-468 breast.
For `CCOc1ccccc1[C@H]1C(C(=O)c2ccc(Cl)cc2)C2(N[C@@H]1c1ccccc1)C(=O)Nc1ccc(Br)cc12` (stereo partly specified), the growth is 13.2% in the assay on T-47D breast; -67.7% (active) in the assay on BT-549 breast; -59.3% (active) in the assay with MDA-MB-435 melanoma; 15.8% in the assay on SW-620 colon; -11.9% (active) in the assay on MCF7 breast; -92.6% (active) in the assay with HCT-116 colon. Also, the growth with HCC-2998 colon is -22% (active); in the assay on KM12 colon, -9.26% (active); with MDA-MB-468 breast it was -21.5% (active).
Take `CNc1nc2ccccc2n2c(-c3ccc(O)c(O)c3)cnc12`: the growth in the assay with T-47D breast was 42.2%; in the assay with BT-549 breast, -22.3% (active); with MDA-MB-435 melanoma it was -9.22% (active); in the assay with SW-620 colon, 24.6%; with MCF7 breast, 4.34% (active); in the assay on HCT-116 colon, 2.74% (active). In addition, the growth was 19.9% in the assay with HCC-2998 colon, -0.402% (active) with KM12 colon and 5.66% (active) with MDA-MB-468 breast.
In the case of `COc1cccc2nc(Nc3cccc(NC(=O)c4ccc(CN5CCN(C)CC5)c(C(F)(F)F)c4)c3)ccc12`, the growth in the assay on T-47D breast is -75.9% (active); in the assay on BT-549 breast, -93.7% (active); in the assay on MDA-MB-435 melanoma it was -98.1% (active); with SW-620 colon, -92.8% (active); in the assay on MCF7 breast, -79.2% (active); in the assay with HCT-116 colon it was -66.9% (active). The growth was -96.8% (active) with HCC-2998 colon, -51.1% (active) with KM12 colon and -97.2% (active) with MDA-MB-468 breast.
Consider `CN1CCN(C(=O)CCN(C(=O)Oc2cc3c(c4ccccc24)[C@H](CCl)CN3C(=O)c2cc3cc(OCCCN4CCC4)ccc3[nH]2)[C@H]2CCSSC2)CC1`, for which the growth in the assay with T-47D breast was -40.9% (active); in the assay on BT-549 breast, -68.3% (active); with MDA-MB-435 melanoma, -37.1% (active); in the assay with SW-620 colon, -54.2% (active); in the assay with MCF7 breast it was -67.4% (active); with HCT-116 colon, -42.7% (active). The values for the growth in the assay with HCC-2998 colon, in the assay on KM12 colon and in the assay with MDA-MB-468 breast were -91.2% (active), -63.3% (active) and -82.9% (active), respectively.
For the compound `S=C(Nc1ccc(OCc2nc3ccc(Cl)cc3[nH]2)cc1)NC1CCCCC1`, the growth is 17.3% in the assay on T-47D breast; 13.5% in the assay on BT-549 breast; -10.4% (active) with MDA-MB-435 melanoma; -7.01% (active) in the assay on SW-620 colon; 0.799% (active) with MCF7 breast; -31.6% (active) in the assay on HCT-116 colon. In addition, the growth was -69.5% (active) in the assay on HCC-2998 colon, -12.5% (active) in the assay with KM12 colon and -30.8% (active) in the assay with MDA-MB-468 breast.
Take `CN1C(=O)/C(=C/c2ccco2)S/C1=N/c1nccs1`: the growth in the assay on T-47D breast was 65.9%; with BT-549 breast it was 112%; with MDA-MB-435 melanoma, 107%; in the assay with SW-620 colon, 106%; with MCF7 breast, 33.7%; in the assay with HCT-116 colon it was 95.2%. Besides, the growth in the assay with HCC-2998 colon was 107%; in the assay with KM12 colon, 98%; in the assay on MDA-MB-468 breast, -13.2% (active).
For `Cc1ccc(-c2cc(-c3ccccc3)[nH]c(=O)c2C#N)cc1`, the growth in the assay on T-47D breast was 73.5%; with BT-549 breast, 88.5%; with MDA-MB-435 melanoma it was 107%; with SW-620 colon, 97.8%; in the assay on MCF7 breast it was 75.1%; in the assay with HCT-116 colon, 94.3%. For the same compound, the growth with HCC-2998 colon was 114%; with KM12 colon, 91.2%; with MDA-MB-468 breast, 89.4%.

The values are drawn from PubChem BioAssay (NCI).
